Experimental findings from PubChem BioAssay are described below.

Assay [1] can be described thus: resazurin metabolic signal in HepG2 cells – cell-based, resazurin fluorescence, 24 h, PK04 Diversity Set, profiling panel (AID 1172). The conditions noted are these: HepG2 viability, higher = more signal.
Assay [2] in a line: budding yeast growth changes without added modifier – OD600, strain BY4716, 24 h, basal condition, primary screen (AID 1173). The conditions noted are these: S. cerevisiae BY4716 growth, OD600, 24 h; higher = more signal, called active from +8 up or from −8 down.
A short description of assay [3]: viability profiling in MM1S myeloma cells – cell-based, resazurin fluorescence, basal, 24 h, PK04 Diversity Set, profiling panel (AID 1174).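 Further: MM1S multiple myeloma cell line.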 The conditions noted are these: higher = more signal, called active from +8 up or from −8 down.
Assay [4] deals with Dihydroorotate dehydrogenase (quinone), mitochondrial (Plasmodium falciparum (isolate 3D7)) (UniProt Q08210). Nature of the assay: inhibition of P. falciparum DHODH – biochemical, C-terminal His tag, absorbance 600 nm, primary screen (AID 1175).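 Further: recombinant parasite enzyme with a five histidine tag at its C terminus.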 The conditions noted are these: PfDHODH enzyme, DCIP absorbance 600 nm; higher = more signal, called active from +8 up or from −8 down.

Assay [5] in a line: inhibition of PAO1 biofilm formation – strain PAO1, LB-PBS medium, absorbance 600 nm, primary screen (AID 1176). The conditions noted are these: P. aeruginosa PAO1 growth/biofilm, A600, 12 h; higher = more signal.
Assay [6] is described as follows: growth modulation of vineyard yeast isolate – strain RM11-1a, OD600, basal, 24 h, primary screen (AID 1177).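 Further: cultures grown under basal conditions with no added stressor.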 The conditions noted are these: S. cerevisiae RM11-1a growth, OD600, 24 h; higher = more signal, called active from +8 up or from −8 down.
The nature of assay [7]: growth of efflux-deficient E. coli DRC39 – strain DRC39, OD650, 24 h, E. coli filamentation inducers, primary screen (AID 1178).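 Further: growth measured as culture turbidity by optical density at 650 nm.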 The conditions noted are these: E. coli DRC39 acrAB, higher = more signal, called active from +8 up or from −8 down.
Assay [8] in a line: growth of efflux-deficient E. coli DRC39 – strain DRC39, OD650, 48 h, E. coli filamentation inducers, primary screen (AID 1179).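 Further: screen aims at cell division blockers that make cells filament.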 The conditions noted are these: E. coli DRC39 delta-acrAB growth, higher = more signal, called active from +8 up or from −8 down.
Assay [9] in a line: viability profiling in RPMI8226 myeloma cells – cell-based, resazurin fluorescence, basal, 24 h, PK04 Diversity Set, profiling panel (AID 1180).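 Further: RPMI8826 multiple myeloma cell line at 5000 cells per well.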 To be noted: higher = more signal.
The target of assay [10] is E3 ubiquitin-protein ligase XIAP (Homo sapiens) (UniProt P98170). Nature of the assay: small molecules binding XIAP protein – biophysical, small-molecule microarray, fluorescence 635 nm, primary screen (AID 1181).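 Further: score merges 667 nm emission and signal to noise over triplicate slides.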 The conditions noted are these: higher = more signal.
Assay [11] relates to XIP peptide (Xip251-270) binding. The experiment in a line: XIP fragment 251-270 binding compounds – biochemical, small-molecule microarray, fluorescence 635/667 nm, 0.1 µg/mL protein, primary screen (AID 1182). The conditions noted are these: fluorescent protein binding, 635 nm, higher = more signal, called active from +8 up or from −8 down.
Another assay deals with XIP peptide (Xip251-270). The experiment in a line: compounds binding XIP fragment 251-270 – biochemical, small-molecule microarray, fluorescence 635/667 nm, 0.5 µg/mL protein, primary screen (AID 1183). The conditions noted are these: fluorescence 635 nm, higher = more signal.
A short description of assay [12]: blood-stage malaria parasite viability loss – strain 3D7, DAPI fluorescence, 100 nL, primary screen (AID 1184).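 Further: parasites grown inside human red blood cells in medium with human serum.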 The conditions noted are these: P. falciparum 3D7 growth, 3 d, higher = more signal.
For assay [13], the target named is Homeobox protein Hox-A13 (Mus musculus) (UniProt Q62424). Nature of the assay: disruptors of Hoxa13 oligonucleotide interaction – biochemical, fluorescence polarization, labeled oligonucleotide, primary screen (AID 1185). The conditions noted are these: Hoxa13:DNA binding, 15 min, higher = more signal, called active from +8 up or from −8 down.
A short description of assay [14]: blockers of DNA damage checkpoint Chk1 activation – imaging, HeLa, hydroxyurea, phospho-Chk1 antibody, percent positive cells, primary screen (AID 1186). To be noted: hydroxyurea-induced phospho-Chk1 immunofluorescence imaging, higher = more signal.
The nature of assay [15]: blockers of DNA damage checkpoint Chk1 activation – imaging, HeLa, hydroxyurea, phospho-Chk1 nuclear intensity, primary screen (AID 1187). The conditions noted are these: hydroxyurea-induced phospho-Chk1 immunofluorescence imaging, higher = more signal.

Active and inactive are the calls of the source. Unless noted, how the calls were made is not given here.

E3 ubiquitin-protein ligase XIAP (Homo sapiens), sequence (P98170 whole entry, looked up, the tested form may be a part): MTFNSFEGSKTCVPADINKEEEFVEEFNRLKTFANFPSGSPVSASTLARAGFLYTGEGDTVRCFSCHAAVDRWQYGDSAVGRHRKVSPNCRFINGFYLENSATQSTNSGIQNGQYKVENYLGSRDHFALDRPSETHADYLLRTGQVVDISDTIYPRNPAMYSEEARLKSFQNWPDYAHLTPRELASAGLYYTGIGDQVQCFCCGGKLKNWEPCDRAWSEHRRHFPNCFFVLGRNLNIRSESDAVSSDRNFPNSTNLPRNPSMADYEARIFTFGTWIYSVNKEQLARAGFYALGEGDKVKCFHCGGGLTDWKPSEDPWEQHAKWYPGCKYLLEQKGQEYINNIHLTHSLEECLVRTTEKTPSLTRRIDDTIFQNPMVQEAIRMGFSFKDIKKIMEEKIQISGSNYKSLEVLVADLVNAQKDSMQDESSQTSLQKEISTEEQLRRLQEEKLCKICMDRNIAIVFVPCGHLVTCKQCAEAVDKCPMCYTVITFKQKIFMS
Dihydroorotate dehydrogenase (quinone), mitochondrial (Plasmodium falciparum (isolate 3D7)), sequence (Q08210 whole entry, looked up): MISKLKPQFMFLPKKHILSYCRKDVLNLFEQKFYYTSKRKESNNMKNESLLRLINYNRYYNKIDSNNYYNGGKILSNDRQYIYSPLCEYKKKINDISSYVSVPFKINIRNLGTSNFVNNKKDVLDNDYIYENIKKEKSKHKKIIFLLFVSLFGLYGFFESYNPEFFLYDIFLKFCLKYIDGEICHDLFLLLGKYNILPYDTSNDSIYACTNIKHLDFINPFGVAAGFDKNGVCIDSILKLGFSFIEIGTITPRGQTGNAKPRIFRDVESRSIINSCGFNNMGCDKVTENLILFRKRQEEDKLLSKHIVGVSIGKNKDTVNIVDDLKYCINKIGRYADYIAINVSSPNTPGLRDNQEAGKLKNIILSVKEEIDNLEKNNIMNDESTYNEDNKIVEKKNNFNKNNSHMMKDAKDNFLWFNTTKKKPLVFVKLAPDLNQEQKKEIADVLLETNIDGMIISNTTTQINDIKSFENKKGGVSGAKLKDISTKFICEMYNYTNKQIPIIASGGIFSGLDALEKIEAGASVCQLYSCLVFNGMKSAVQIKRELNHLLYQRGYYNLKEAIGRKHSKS
Homeobox protein Hox-A13 (Mus musculus), sequence (Q62424 whole entry, looked up): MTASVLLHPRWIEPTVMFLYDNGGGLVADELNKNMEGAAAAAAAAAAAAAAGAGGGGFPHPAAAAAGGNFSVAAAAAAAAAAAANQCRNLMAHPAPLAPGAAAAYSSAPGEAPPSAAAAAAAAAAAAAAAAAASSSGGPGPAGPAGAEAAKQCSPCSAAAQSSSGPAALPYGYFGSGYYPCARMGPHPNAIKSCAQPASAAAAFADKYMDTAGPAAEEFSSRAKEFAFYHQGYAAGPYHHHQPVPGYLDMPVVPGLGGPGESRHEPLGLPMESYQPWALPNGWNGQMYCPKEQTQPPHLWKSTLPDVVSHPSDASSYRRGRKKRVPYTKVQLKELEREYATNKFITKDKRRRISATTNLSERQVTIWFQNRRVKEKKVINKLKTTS

With `COC(=O)C1=CC(CCCO)=CC(c2cccs2)N(C)C=C1C(=O)OC` (centres undefined), the z-score was -0.86 in assay [1]; 0.856 (inactive) in [2]; -0.482 (inactive) in assay [3]; 0.462 (inactive) in assay [5]; 1.13 (inactive) in [6]; -0.187 (inactive) in assay [7]. In addition, the z-score was -0.532 (inactive) in [8]; 0.0222 in assay [9]; -0.389 in assay [12]; -7.53 (inactive) in [13]; 0.176 (inactive) in assay [14]; 0.219 (inactive) in [15]. Moreover, the composite z-score in assay [4] is 0.75 (inactive); in [10], 0.212; in assay [11] it was 0.0334 (inactive); in the assay with XIP peptide (Xip251-270), 0.819.

As to `CC(C)C(CO)N1C(=O)[C@@H]2[C@H]3C(=O)OCC=C[C@H]3OC23C=CCN(c2ccc(Cl)cc2)C(=O)[C@@H]13` (some centres undefined), the z-score is -0.0883 in [1]; 0.646 (inactive) in [2]; 0.679 (inactive) in assay [3]; -1.13 (inactive) in assay [5]; 1.48 (inactive) in [6]; 0.969 (inactive) in assay [7]. Moreover, the z-score in [8] was 0.646 (inactive); in [9], 1.08; in assay [12] it was -0.485; in assay [13] it was -3.03 (inactive); in assay [14], -0.438 (inactive); in [15], -0.468 (inactive). Besides, the composite z-score in assay [4] is 1.13 (inactive); in assay [10] it was -0.21; in assay [11], 0.331 (inactive); with XIP peptide (Xip251-270), -0.202.

On to `COc1cc2c(cc1O)C(c1ccc(CN3CCCC3)cc1)N(Cc1cc3c(cc1Br)OCO3)CC2` (centres undefined), for which the z-score in assay [1] is 0.686; in [2], -0.714 (inactive); in [3], -1.44 (inactive); in assay [5], -0.0218 (inactive); in assay [6], -0.365 (inactive); in [7], -1.36 (inactive). Moreover, the z-score in assay [8] is -1.01 (inactive); in [9], 0.174; in assay [12], -2.36; in [13] it was -1.73 (inactive); in [14], 0.055 (inactive); in [15] it was 0.174 (inactive). Further, the composite z-score in assay [4] was -0.296 (inactive); in [10], -0.123; in [11] it was 0.0473 (inactive); in the assay on XIP peptide (Xip251-270), 0.723.

For `O=C1C[C@]2(c3ccc([N+](=O)[O-])cc3)C(=O)N(C3CC3)c3cc(CO)ccc3[C@H]2N1CC12CC3CC(CC(C3)C1)C2`, the z-score in assay [1] was -0.742; in assay [2], 0.359 (inactive); in assay [3], -0.118 (inactive); in assay [5], 0.677 (inactive); in assay [6], 0.866 (inactive); in assay [7], -0.292 (inactive). For the same molecule, the z-score in assay [8] was -0.616 (inactive); in assay [9] it was 0.0683; in [12], -1.38; in assay [13] it was -0.902 (inactive); in assay [14], -0.0994 (inactive); in assay [15] it was -0.497 (inactive). In addition, the composite z-score is -3.84 (inactive) in assay [4], -0.158 in assay [10], 0.196 (inactive) in assay [11] and 0.463 in the assay on XIP peptide (Xip251-270).

For the molecule `CCCC[C@@H]1C[C@H]1[C@@H](NC(=O)c1cccs1)c1ccccc1C(F)(F)F`, the z-score is -0.119 in assay [1]; 0.866 (inactive) in assay [2]; -0.186 (inactive) in [3]; 0.591 (inactive) in assay [5]; 0.742 (inactive) in assay [6]; -0.561 (inactive) in assay [7]. Besides, the z-score was -0.469 (inactive) in [8]; 0.276 in assay [9]; -1.27 in assay [12]; 0.322 (inactive) in assay [13]; -0.0139 (inactive) in [14]; 0.364 (inactive) in [15]. Moreover, the composite z-score in assay [4] is -0.271 (inactive); in assay [10], 0.99; in [11], 0.269 (inactive); in the assay with XIP peptide (Xip251-270), 0.305.

Regarding `CCOC(=O)C[C@H]1[C@H](OC(=O)Cc2ccc3c(c2)OCO3)[C@@H](NC(=O)c2ccc3ccccc3n2)c2cc(OCCCO)ccc2N1C(=O)c1ccccc1`, the z-score in [1] was 0.374; in [2], -0.407 (inactive); in assay [3] it was -1.51 (inactive); in assay [5] it was -0.325 (inactive); in assay [6] it was 0.946 (inactive); in assay [7] it was -0.247 (inactive). Moreover, the z-score is 0.208 (inactive) in assay [8]; -0.139 in [9]; -1.03 in assay [12]; -2.41 (inactive) in assay [13]; -0.705 (inactive) in assay [14]; -0.277 (inactive) in assay [15]. In addition, the composite z-score in [4] is -0.32 (inactive); in [10], 0.134; in [11], 0.269 (inactive); in the assay with XIP peptide (Xip251-270), 0.256.

For the molecule `CC[C@@H]1O[Si](C(C)C)(C(C)C)c2c1cc(-c1cc(C)c(OC)c(C)c1)nc2-c1ccc(Oc2ccccc2)cc1`, the z-score in assay [1] was 1.41; in assay [2], -0.122 (inactive); in [3], 0.722 (inactive); in assay [5], -0.783 (inactive); in assay [6], -0.0894 (inactive); in assay [7] it was 0.48 (inactive). Further, the z-score in assay [8] was 0.424 (inactive); in assay [9] it was 0.51; in [12], 0.0977; in assay [13] it was -1.52 (inactive); in [14], -0.557 (inactive); in [15], -0.461 (inactive). In addition, the composite z-score in assay [4] was -0.148 (inactive); in [10], 0.113; in assay [11], -0.162 (inactive); in the assay on XIP peptide (Xip251-270), -0.22.

As for `COC(=O)[C@@]1(Cc2ccc(OC)cc2)[C@H]2c3cc(C(=O)N(C)C)n(Cc4ccc(C)o4)c3C[C@H]2CN1C(=O)c1ccccc1`, the z-score in [1] was -0.239; in assay [2], 0.256 (inactive); in assay [3], -3.45 (inactive); in assay [5], -0.719 (inactive); in [6] it was 1.54 (inactive); in assay [7] it was 0.502 (inactive). Moreover, the z-score in assay [8] is -0.0131 (inactive); in assay [9], -4.83; in assay [12], -0.952; in assay [13], -4.5 (inactive); in [14], 0.046 (inactive); in assay [15] it was 0.304 (inactive). In addition, the composite z-score in [4] is 0.376 (inactive); in assay [10] it was 0.072; in assay [11], 0.223 (inactive); in the assay on XIP peptide (Xip251-270), 0.0805.

For `CCCC[C@@H](O)C1=C(COC)C[C@H]2C(=O)N(Cc3ccccc3)C(=O)[C@H]2[C@H]1CO`, the z-score in assay [1] is 0.111; in assay [2], -1.22 (inactive); in [3], -1.61 (inactive); in [5], -0.496 (inactive); in [6], 0.643 (inactive); in [7] it was 0.418 (inactive). The z-score in [8] is 0.722 (inactive); in [9], 0.126; in assay [12] it was 0.553; in assay [13] it was -4.13 (inactive); in [14], -0.187 (inactive); in assay [15] it was 0.274 (inactive). Moreover, the composite z-score was -0.401 (inactive) in assay [4], -0.0525 in [10], 1.47 (inactive) in assay [11] and 0.782 in the assay with XIP peptide (Xip251-270).
